Rtt109 Vps75: inhibitors of C. albicans Rtt109/Vps75 HAT, primary screen, biochemical, ThioGlo CoA-SH fluorescence, plate reader | inhibition, % at 34.9 µM | 0.16% of 330,000 active | purified Rtt109/Vps75, 4 h | Histone acetyltransferase RTT109 (Candida albicans (strain SC5314 / ATCC MYA-2876)), …;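 active means inhibition of at least 50% in every replicate; inconclusive means best replicate reaches 50% inhibition but some replicates fall short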
Target sequence (Q5AAJ8 whole entry, looked up): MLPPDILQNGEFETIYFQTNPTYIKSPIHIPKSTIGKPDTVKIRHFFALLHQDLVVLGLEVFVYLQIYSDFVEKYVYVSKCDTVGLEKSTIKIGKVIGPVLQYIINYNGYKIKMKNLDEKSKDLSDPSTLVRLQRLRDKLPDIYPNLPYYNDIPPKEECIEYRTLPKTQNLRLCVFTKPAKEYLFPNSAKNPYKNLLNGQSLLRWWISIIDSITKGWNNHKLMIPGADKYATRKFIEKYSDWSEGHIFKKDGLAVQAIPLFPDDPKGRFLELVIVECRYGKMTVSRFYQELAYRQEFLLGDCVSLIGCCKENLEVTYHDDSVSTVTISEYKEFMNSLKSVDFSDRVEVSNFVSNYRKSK
MITF TRPM1 HTS: activators of MITF-driven TRPM1 promoter reporter, primary screen, cell-based, SK-MEL-5, luciferase, single point; SK-MEL-5 TRPM1-promoter luciferase, 24 h; % of positive control, neutral wells = 0; activation, % at 12.5 µM; 0.75% of 300,000 active; AID 588334, 2011;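 active means mean activation of at least 80% with every replicate also reaching 80%; inconclusive means mean reaches 80% but some replicate falls short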;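 further: 0% = neutral control wells and 100% = parthenolide positive control wells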
esBAF inh: Bmi1 luciferase reporter increase in mESCs, primary screen, esBAF inhibitor project, mouse ES cells, Bmi1 luciferase knock-in, single point | 24 h; 100% = twice the neutral-well signal | reporter increase, % at 12.5 µM | 2% of 350,000 active | AID 602393, 2012; in the data active means activation above about 40%; inconclusive means no clear call, values can overlap the other calls;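 further: 0% = median of the plate's neutral control wells and 100% = double that signal; a rise in the Bmi1 reporter signal indicates esBAF inhibition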
Wnt act: Wnt/beta-catenin pathway activators, primary screen, cell-based, plate reader, single point | Wnt/beta-catenin reporter cell assay, activator | activation, % at 9.35 µM | 1.2% of 300,000 active; in the data active means activation above about 30%, passing the limit was not always enough; inconclusive means no clear call, values can overlap the other calls;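 further: 0% = neutral control wells and 100% = positive control wells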
C2C12 statin: suppressors of statin myotoxicity in C2C12 myotubes, primary screen, cell-based, single point, plate reader; C2C12 myotubes + simvastatin, ATP luminescence, 48 h; scaled: DMSO 0, geranylgeraniol control 100; rescue of ATP level, % at 7.49 µM; 0.78% of 330,000 active;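 active means mean ATP rescue above about 67%, or every replicate alone reaching that limit, limit read from the data, passing the limit was not always enough; inconclusive means no clear call, values can overlap the other calls; inactive means mean under the limit and some replicate under it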;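 further: myotubes were challenged with 10 µM simvastatin during compound exposure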
An asterisk follows results filed as active. Sampled rows, rich in hits. Any-hit rate of the full collection: about 3.1%.

For COC(=O)c1ccc(-c2ccc(F)cc2)nc1C the results were Rtt109 Vps75 -15, MITF TRPM1 HTS 105*, esBAF inh 38, Wnt act 28 and C2C12 statin 8.
For C[C@H](CO)N1C[C@H](C)[C@@H](CN(C)Cc2ccc(Cl)c(Cl)c2)OCCCC[C@H](C)Oc2ccc(NC(=O)Nc3ccccc3)cc2C1=O the results were esBAF inh -4 and C2C12 statin -4.
CC1CCCC(C)N1CCCNC(=O)c1ccc2nc(N3CCCCC3)sc2c1 (configuration not stated) was read as Rtt109 Vps75 -19, esBAF inh 72*, Wnt act -3 and C2C12 statin -9.
`CCCn1cnc2cc(NC(=O)c3cccs3)ccc21` gave Rtt109 Vps75 3, MITF TRPM1 HTS 94*, esBAF inh 55*, Wnt act 32* and C2C12 statin -3.
Screening COc1ccc(S(=O)(=O)N(C)C[C@@H]2OCCCC[C@H](C)Oc3ccc(NC(=O)CCCN(C)C)cc3C(=O)N([C@@H](C)CO)C[C@H]2C)cc1 returned esBAF inh -4.
For Cc1cccc(NC(=O)c2cc(-c3ccc(C)c(C)c3O)n[nH]2)c1 the results were MITF TRPM1 HTS 51, esBAF inh 43*, Wnt act 16 and C2C12 statin -15.
COc1ccc(OC)c2c1C(=O)c1ccccc1C2=O was read as Wnt act 9.
Screening CCOC(=O)C(NC(=O)c1ccccc1)=C(C)C returned Rtt109 Vps75 -6, MITF TRPM1 HTS 3, esBAF inh -7, Wnt act -2 and C2C12 statin 0.
c1ccc2[nH]c(CSc3nnc(-c4ccncc4)o3)nc2c1 was read as Rtt109 Vps75 -16, MITF TRPM1 HTS -17, esBAF inh -25, Wnt act -5 and C2C12 statin 85*.
For CC(=O)c1ccc(N=Nc2ccc(N)cc2)cc1 the results were Rtt109 Vps75 11, MITF TRPM1 HTS 15, esBAF inh -39, Wnt act 34* and C2C12 statin 10.
`CCn1c(SCC(=O)NCc2cccs2)nnc1-c1ccncc1` gave Rtt109 Vps75 7, MITF TRPM1 HTS 4, esBAF inh -3, Wnt act -4 and C2C12 statin 10.
CC(=O)O[C@@H]1[C@H]2[C@@H](C[C@@H](C)[C@@H]3C=CC(=O)[C@@]13C)OC(=O)[C@@H]2C was read as Rtt109 Vps75 6, MITF TRPM1 HTS 3, esBAF inh 25, Wnt act -1 and C2C12 statin 115*.
`COCCNC(=O)C[C@H]1C[C@H]2c3cc(NC(=O)Nc4ccc(F)cc4)ccc3O[C@H]2[C@H](CO)O1` gave esBAF inh 2 and C2C12 statin 6.
`Cc1sc(NC(=O)CSC2=NCCS2)nc1-c1ccccc1` gave Rtt109 Vps75 8 and MITF TRPM1 HTS -7.
`CC(=O)c1sc(NC(=O)c2ccc(Cl)cc2)nc1C` gave Rtt109 Vps75 1, MITF TRPM1 HTS 89*, esBAF inh 51*, Wnt act -2 and C2C12 statin -7.
Screening CN(C)c1ccc(NC(=S)NC23CC4CC(CC(C4)C2)C3)cc1 returned Rtt109 Vps75 4, MITF TRPM1 HTS 40, esBAF inh 67*, Wnt act 1 and C2C12 statin 7.
`COc1ccc(CCNc2ncnc3cc(OC)c(OC)cc23)cc1OC` gave Rtt109 Vps75 -1, MITF TRPM1 HTS -11, esBAF inh -17, Wnt act -1 and C2C12 statin -32.
Screening CC(C)NC(=O)N(C)C[C@@H]1Oc2c(NS(=O)(=O)c3ccc(Cl)cc3)cccc2C(=O)N([C@@H](C)CO)C[C@@H]1C returned esBAF inh -4 and C2C12 statin -9.
For Cc1noc(C)c1S(=O)(=O)Nc1ccc2c(c1)C(=O)N([C@@H](C)CO)C[C@@H](C)[C@H](CN(C)C(=O)C1CCCCC1)OCCCC[C@H](C)O2 the results were esBAF inh 1.
CCc1ccc(NC(=O)c2cc(C)no2)cc1 was read as Rtt109 Vps75 -10, MITF TRPM1 HTS 76, esBAF inh 55*, Wnt act 18 and C2C12 statin -1.
`Clc1ccccc1Cn1nnc(-c2ccccc2)n1` gave Rtt109 Vps75 -6, MITF TRPM1 HTS 39 and Wnt act 4.
Screening Cc1nnc(SCc2cccc3ccccc23)s1 returned Rtt109 Vps75 1, MITF TRPM1 HTS 76, esBAF inh 64*, Wnt act 11 and C2C12 statin -6.
COc1ccccc1NC(=O)NC(=O)c1ccccc1 was read as Rtt109 Vps75 1, esBAF inh 62*, Wnt act 47* and C2C12 statin 3.
For CC(=O)Nc1cccc2c1Cc1ccccc1-2 the results were Rtt109 Vps75 1, esBAF inh 51* and C2C12 statin 7.
For C[C@@H]1CN([C@@H](C)CO)S(=O)(=O)c2ccc(Br)cc2O[C@H]1CN(C)Cc1cccnc1 the results were esBAF inh 2 and C2C12 statin -21.
Cc1cc(C(=O)Nc2sc3c(c2C#N)CCC(C)C3)cs1 (configuration not stated) was read as Rtt109 Vps75 -9, MITF TRPM1 HTS 68, esBAF inh 52*, Wnt act 30 and C2C12 statin -58.
Screening Cc1ccc(S(=O)(=O)Nc2ccc3c(c2)CC(=O)N([C@@H](C)CO)C[C@@H](C)[C@@H](CN(C)Cc2ccc(Cl)c(Cl)c2)O3)cc1 returned esBAF inh 4 and C2C12 statin 77*.
For C[C@H](CO)N1C[C@H](C)[C@H](CN(C)C)Oc2cc(C3=CCCCC3)ccc2S1(=O)=O the results were C2C12 statin 21.
`O=C1N/C(=C/c2ccc(N3CCCC3)cc2)C(=O)N1c1ccccc1` gave Rtt109 Vps75 0, MITF TRPM1 HTS 44 and Wnt act 8.
For O=C(CN1CCN(C(=O)c2ccco2)CC1)Nc1cc(C(F)(F)F)ccc1Cl the results were Rtt109 Vps75 6, MITF TRPM1 HTS 3, esBAF inh -4 and C2C12 statin 104*.
Screening Nc1c(C(=O)Nc2ccc3c(c2)OCCO3)nnn1Cc1cccc(Cl)c1 returned Rtt109 Vps75 -9, MITF TRPM1 HTS 101*, esBAF inh 55*, Wnt act 47* and C2C12 statin 22.
For Cc1ccc(C(=O)N(c2ccccn2)C(C)c2ccco2)cc1 (configuration not stated) the results were Rtt109 Vps75 2, MITF TRPM1 HTS 22, esBAF inh 35, Wnt act 5 and C2C12 statin 0.
`CCCC(=O)Nc1ccc2c(c1)OC[C@@H](C)N(C(=O)c1ccncc1)C[C@H](C)[C@@H](OC)CN(C)C2=O` gave esBAF inh -4 and C2C12 statin 8.
Screening CCCNC(=O)NCCC12CC3CC(CC(C3)C1)C2 returned Rtt109 Vps75 3, MITF TRPM1 HTS 27, esBAF inh 17, Wnt act 4 and C2C12 statin -14.

High-throughput results (PubChem BioAssay)
